# Assay results: PubChem BioAssay AID489025 (Southern Research Specialized Biocontainment Screening …, 2010)
# Hit rate of the full screen: of about 2,300 compounds, about 790 (34%) were called active. How the calls were made is not given here. The list shows a part of the results. Results with a measured potency or affinity are listed apart.
# Test: THP-1 cell cytotoxicity, dose response, cytotoxicity control for non-replicating M. tuberculosis project (AID 489025)
# Settings: THP-1 cell viability; series mostly up to 40 µM; viability: at the top concentration
row,Compound,viability
1,Cc1ccc(SCCC(=O)OCC(=O)NCC2CCCCC2)cc1,117% (inactive)
2,Cc1ccccc1OCCC(=O)OCC(=O)NNC(=O)c1cccs1,109% (inactive)
3,O=C(N/N=C/c1cccc2nccnc12)c1ccncc1,82.7% (inactive)
4,O=C(NNc1ccc([N+](=O)[O-])cc1)C1CC1c1ccccc1 (stereo not given),102% (inactive)
5,Cc1ccc(NC(=O)C2CC2c2ccccc2)cc1 (stereo not given),83.2% (inactive)
6,COc1cc(/C=N/NC(=O)c2ccncc2)ccc1OC(=O)c1cccc(F)c1,106% (inactive)
7,O=C(COC(=O)c1ccc(Br)o1)NC1CCCCC1,117% (inactive)
8,COc1cccc(OCCNC(=O)c2cc([N+](=O)[O-])cc([N+](=O)[O-])c2)c1,98.9% (inactive)
9,O=C(N/N=C/c1ccccn1)c1cccc([N+](=O)[O-])c1,79.6% (inactive)
10,O=C(N/N=C/C=C/c1cccc([N+](=O)[O-])c1)c1ccncc1,96% (inactive)
11,Cc1ccc(CSCCNC(=O)c2cccc([N+](=O)[O-])c2)cc1,94.1% (inactive)
12,CC(/C=C/c1cccc([N+](=O)[O-])c1)=N\NC(=O)c1ccncc1,86.4% (inactive)
13,FC(F)(F)c1ccc(-c2nnc(-c3cccnc3)o2)cc1,108% (inactive)
14,CC1CCCN(CCSc2ccc(Cl)cc2)C1 (stereo not given),93.1% (inactive)
15,CCC(C)(C)c1ccc(OCC(=O)Nc2ccncc2)cc1,117% (inactive)
16,COc1ccc(-n2c3c(cc(C(=O)NNc4ccccc4)c2=O)C(=O)CC(C)(C)C3)cc1,108% (inactive)
17,Cc1cccc(NC(=O)COC(=O)CCc2c[nH]c3ccccc23)c1,109% (inactive)
18,Cc1ccc(C(C)C)c(OCC(=O)OCc2c(C)noc2C)c1,106% (inactive)
19,CCOC(=O)COc1ccc(C(=O)Nc2cccc(Cl)c2C)cc1,108% (inactive)
20,CCOC(=O)Cc1nc2cc(Cl)ccc2o1,104% (inactive)
21,c1ccc(-c2nnc(SCc3nnc(-c4cccs4)o3)o2)cc1,112% (inactive)
22,O=C1c2ccccc2CC1Sc1nnc(-c2ccncc2)o1 (stereo not given),111% (inactive)
23,CCCCCCOc1ccc(N2C(=O)CC(N3CCN(C(=O)c4ccco4)CC3)C2=O)cc1 (stereo not given),96.9% (inactive)
24,CC(C)(C)c1ccc2c(c1)OC(C(=O)N/N=C\c1ccccn1)CO2 (stereo not given),114% (inactive)

row,Compound,viability
1,O=C(Nc1cccc(Cl)c1)C1COc2ccccc2O1 (stereo not given),81% (inactive)
2,O=C(Nc1ccc([N+](=O)[O-])cc1)C1COc2ccccc2O1 (stereo not given),92.3% (inactive)
3,COc1ccc(NC(=O)C2COc3ccccc3O2)cc1 (stereo not given),111% (inactive)
4,CC(/C=C/c1ccc2c(c1)OCO2)=N/NC(=O)C1COc2ccccc2O1 (stereo not given),89% (inactive)
5,Cc1ccccc1NC(=O)C1COc2ccccc2O1 (stereo not given),88% (inactive)
6,O=C(Nc1cccc([N+](=O)[O-])c1)C1COc2ccccc2O1 (stereo not given),89.2% (inactive)
7,CC(C)NC(=O)C1COc2ccccc2O1 (stereo not given),85.2% (inactive)
8,CN1CCC(O)(c2ccccc2)C(C(=O)c2ccccc2)C1 (stereo not given),93.6% (inactive)
9,COc1cccc(NC(=O)COC(=O)Cc2ccc(Br)cc2)c1,122% (inactive)
10,COc1ccc(OCCC(=O)OCC(=O)Nc2ccc(Br)cc2)cc1,107% (inactive)
11,Cn1ccsc1=NC(=O)c1ccccc1F,98.2% (inactive)
12,Cc1ccccc1C(=O)NNc1ccc([N+](=O)[O-])cc1,112% (inactive)
13,CC(C)(C)Sc1ccc2nc3c(n2c1)CCCC3,77.6% (inactive)
14,COc1ccc(N=Cc2nc(-c3ccccc3)oc2OC(C)=O)cc1,103% (inactive)
15,CCCOc1ccc(N2C(=O)CC(N3CCCC(C(=O)N4CCCC4)C3)C2=O)cc1 (stereo not given),128% (inactive)
16,Cc1ccc(C2=NN(C)c3nc4ccccc4n3C2)cc1,77.3% (inactive)
17,COc1cccc(C(=O)OCC(=O)c2ccc(Br)s2)c1OC,112% (inactive)
18,O=C(COC(=O)c1ccccc1)NC12CC3CC(CC(C3)C1)C2,90.6% (inactive)
19,C=CCN1C(=O)C2(NNc3ccccc3O2)c2ccccc21 (stereo not given),75.5% (inactive)
20,O=C(NCCC1=CCCCC1)c1coc(=O)c(Br)c1,107% (inactive)
21,COc1ccc(C2=Nc3ccccc3OC2)cc1,94.8% (inactive)
22,Cc1ccc(N2C(=O)CC(Sc3nccc(C)n3)C2=O)cc1 (stereo not given),94.9% (inactive)
23,COc1ccc(C(=O)OCn2nnc3ccccc3c2=O)cc1[N+](=O)[O-],107% (inactive)
24,COC(=O)c1ccc(Cn2cc(C(F)(F)F)cc([N+](=O)[O-])c2=O)cc1,111% (inactive)

row,Compound,viability
1,Cc1cccc(C)c1NC(=O)COC(=O)CCc1c[nH]c2ccccc12,126% (inactive)
2,C=C[C@]1(C)C=C2CCC3[C@](C)(CCC[C@@]3(C)C(=O)O)C2CC1 (stereo not given in full),104% (inactive)
3,Cc1nnc(C)n1/N=C/c1cc(Br)cc(Br)c1O,77.9% (inactive)
4,Oc1c(Br)cc(Br)cc1/C=N/c1nccs1,97.5% (inactive)
5,Cc1ccc(-c2nnc(SCC#CCOC(=O)c3ccco3)o2)cc1,103% (inactive)
6,CCOC(=O)COc1ccc2c(c1)c(C(=O)OCC)c(C)n2CC,99.8% (inactive)
7,O=C(Nc1ccccc1N1CCCC1)c1cccc(F)c1,105% (inactive)
8,COc1ccc(OCC(=O)NNC(=O)c2ccccn2)cc1,104% (inactive)
9,COC(=O)c1ccc(OCC(=O)c2cccc(OC)c2)cc1,108% (inactive)
10,COc1cccc(NC(=O)c2ccc(C(=O)c3ccccc3)o2)c1,85.4% (inactive)
11,O=C(N/N=C/c1ccc[nH]1)c1cccnc1,119% (inactive)
12,O=C(Nc1ncccc1O)c1ccc(Oc2ccccc2)cc1,90.7% (inactive)
13,O=C(COc1ccc(Cl)cc1)NNC(=O)c1ccccn1,108% (inactive)
14,CCc1ccc(NC(=O)C(=O)NNC(=O)COc2cccc(OC)c2)cc1,91.4% (inactive)
15,Brc1ccc(CSc2nnc(-c3ccco3)o2)cc1,85.3% (inactive)
16,COc1ccc([C@@]2(O)c3c(ccc(CC=C(C)C)c3O)NC(=O)[C@@H]2OC)cc1,95.8% (inactive)
17,CCCOC(=O)NC1CCS(=O)(=O)C1 (stereo not given),95.1% (inactive)
18,Cc1ccc(Sc2ccc(C=C3C(=O)N(C)C(=O)N(C)C3=O)o2)cc1,96.4% (inactive)
19,CCc1ccc(N2C(=O)CC(N3CCC(C(=O)OC)CC3)C2=O)cc1 (stereo not given),109% (inactive)
20,CCOC(=O)c1c(C)n(C)c2ccc(OC(C)C(=O)OC)cc12 (stereo not given),123% (inactive)
21,CCOC(=O)C1(CCc2ccccc2)CCN(Cc2ccccn2)CC1,72.8% (inactive)
22,COc1ccc(/C=N/NC(=O)c2ccncc2)cc1CN1CCOCC1,112% (inactive)
23,COc1cc(NC(=O)N2CCOCC2)cc(OC)c1,105% (inactive)
24,COc1cc(OC)cc(OC(=O)c2ccc3c(=O)n4c(nc3c2)CCC4)c1,100% (inactive)

row,Compound,viability
1,COc1ccc(CN2CCC(C(=O)Nc3ccc(Oc4cccnc4)cc3)CC2)c(C)c1C,81.3% (inactive)
2,O=C(CCN1CCOCC1)c1ccc(Cl)cc1,87.8% (inactive)
3,Oc1ccc(F)c2cccnc12,87.5% (inactive)
4,O=C(COc1c(Br)cc(Br)c2cccnc12)N1CCCCC1,79.9% (inactive)
5,Cc1cccc(C2=N/C(=C\c3cccnc3)C(=O)O2)c1,117% (inactive)
6,O=C(CCSc1nnc(-c2ccccc2)o1)N1CCOCC1,114% (inactive)
7,Cc1cc(C)cc(OC(=O)c2cccnc2)c1,87.5% (inactive)
8,O=C(OCn1nnc2ccccc2c1=O)c1ccc(N2CCOCC2)c([N+](=O)[O-])c1,105% (inactive)
9,Cc1[nH]n(-c2ccccc2)c(=O)c1C=Nc1cnc2ccccc2c1,103% (inactive)
10,Cc1cc(CN(C)C)c(O)c(C2(C)CCCCC2)c1,108% (inactive)
11,Cc1cccc(NC(=O)COC(=O)c2cc3ccccc3oc2=O)c1,114% (inactive)
12,O=C1NC(=O)C(=Cc2ccc(-c3ccc(Cl)cc3)o2)C(=O)N1,113% (inactive)
13,O=C(Oc1c(-c2ccco2)oc2ccccc2c1=O)c1cccnc1,73.6% (inactive)
14,O=C(CCN1CCCCCC1)c1ccccc1,83.7% (inactive)
15,CCOc1ccc(-c2nc3ccccc3c(=O)o2)cc1,116% (inactive)
16,CCOc1ccc(OC(=O)c2ccc3c(=O)n4c(nc3c2)CCC4)cc1,93.9% (inactive)
17,CC(C)Oc1ccc(C(=O)CCN2CCCCC2)cc1,112% (inactive)
18,COc1ccc(C(=O)CCN2CCCCCC2)cc1,75.2% (inactive)
19,COc1ccc2cc(C(=O)C3CCCN(Cc4ccccn4)C3)ccc2c1 (stereo not given),88% (inactive)
20,CC(C)COc1ccc(C(=O)CCN2CCCCC2)cc1,88.7% (inactive)
21,O=C(CCSc1ccccc1)N1CCCC1,109% (inactive)
22,COc1ccc(NCC(=O)N2CCCC2)cc1Cl,87.4% (inactive)
23,CC1C/C(=N/NC(=O)c2cccc(F)c2)c2ccc(O)cc2C1 (stereo not given),91.1% (inactive)
24,CN1CCN(Cc2cc(C(C)(C)C)c(O)c(C(C)(C)C)c2)CC1,104% (inactive)

row,Compound,viability
1,COc1cc(/C=C2\C(=O)N(c3ccc(S(N)(=O)=O)cc3)N=C2C)ccc1OC(=O)c1ccco1,112% (inactive)
2,CCC(C)n1nnc2c(=O)oc3ccccc3c21 (stereo not given),98.7% (inactive)
3,COc1ccc(OCC(=O)N/N=C2\CCc3ccccc32)cc1,115% (inactive)
4,Cc1ccc(NC(CC(=O)c2ccccc2)C(=O)O)cc1Cl (stereo not given),113% (inactive)
5,CC(NC(=O)OCc1ccccc1)c1ccccc1 (stereo not given),76.8% (inactive)
6,O=C(c1cccc2cccc(O)c12)N1CCCCC1,113% (inactive)
7,CCc1ccc(C(=O)NC2CCCCC2)s1,101% (inactive)
8,CC(C)(NO)/C(=N\O)c1ccccc1,92.4% (inactive)
9,Cc1c(Cl)cccc1NC(=O)C1COc2ccccc2O1 (stereo not given),110% (inactive)
10,O=S(=O)(CCN1CCN(c2ccccn2)CC1)c1ccc(Cl)cc1Cl,107% (inactive)
11,COc1ccc(OC)c(N2C(=O)NC(=O)/C(=C/c3ccc([N+](=O)[O-])s3)C2=O)c1,92.7% (inactive)
12,O=C1NC(=O)C(=Cc2ccc(Oc3ccc([N+](=O)[O-])cc3)cc2)C(=O)N1,103% (inactive)
13,O=C1NC(=O)N(Cc2ccc(F)cc2)C(=O)/C1=C\c1ccc([N+](=O)[O-])s1,77% (inactive)
14,NNC(=O)COc1cccc(Oc2ccccc2)c1,105% (inactive)
15,CC(C(=O)OCC(=O)c1ccccc1)N1C(=O)C2C3CCC(C3)C2C1=O (stereo not given),98.3% (inactive)
16,CC1=NN(C(=O)c2ccoc2C)C(O)(C(F)(F)F)C1 (stereo not given),92.6% (inactive)
17,CC1=NN(C(=O)c2csc(C)c2)C(O)(C(F)(F)F)C1 (stereo not given),111% (inactive)
18,CCC(=O)c1ccc(OCC(=O)OCC(=O)c2cc(C)n(C3CC3)c2C)cc1,106% (inactive)
19,Cc1ccsc1C(=O)OCC(=O)NCCC1=CCCCC1,87.4% (inactive)
20,NCCCN1CCOCC1,100% (inactive)
21,O=C1CC(N2CCC(C(=O)N3CCCCC3)CC2)C(=O)N1 (stereo not given),123% (inactive)
22,COC(=O)c1cc(/C=C/c2ccccc2)on1,89.5% (inactive)
23,COc1ccc(C(=O)CC(=O)C(=O)NCCc2cccc(C)c2)cc1,99.6% (inactive)
24,O=C1NC(=O)N(Cc2ccco2)C(=O)/C1=C\c1cccn1CCOc1ccc(Cl)cc1,93.3% (inactive)
